These results are taken from PubChem BioAssay AID485297 (National Center for Advancing Translational Sciences (NCATS), 2010).

Screen size: about 320,000 compounds; about 9,100 (2.8%) were called active. About 3% were inconclusive and are not listed. Calls come from the whole dose curve; as a rule, active = well fitted activation curve with a large enough effect; inconclusive = small, poorly fitted or top-dose-only effect; inactive = no such curve, though single readings can be large or run the other way. For the sample, actives were picked, then their nearest neighbours and some compounds at random.
Potency is the fitted concentration of half-maximal effect.

The assay in a line: qHTS Assay for Rab9 Promoter Activators. For activation, negative = inhibition: % of control where 0% means no effect. Note: nearly all actives have a fitted effect of over 60% in size. The following applies: Huh7 Rab9 promoter-luciferase reporter, luminescence, 24 h; series mostly up to 9.22 µM; activation, negative = inhibition: at the top concentration. Put shortly: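 Using Huh7 cells stably transfected with Rab9 promoter–luciferase, compounds were incubated 24 h at 37 °C, 5% CO2; luciferase luminescence was read 10 min after reagent addition.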
For orientation: In qHTS, concentration-response curves come from the screen itself.
In the case of `CCn1ccnc1CN(C)C(=O)c1ccc2nc(Cc3ccc(OC)cc3)oc2c1`, the “activation, negative = inhibition” value was 0.954% (inactive).

For `Oc1ccc(CN2CCN(c3ncccn3)CC2)cc1`, the “activation, negative = inhibition” value is 9.57% (inactive).

Consider `CN(CCOc1ccccc1)C(=O)c1cc(-c2ccco2)nc2ccccc12`, for which the “activation, negative = inhibition” value was -3.8% (inactive).

On to `C=CCn1c(CCNC(=O)c2cccs2)n[nH]c1=S`, for which the “activation, negative = inhibition” value is 2.05% (inactive).

As to `O=C(Nc1cc(C(F)(F)F)ccc1Cl)C(=O)N1CCCCC1`, the “activation, negative = inhibition” value is -2.62% (inactive).

As for `COc1ccc(CCNC(=O)COc2ccc3c(c2)OCO3)cc1`, the “activation, negative = inhibition” value was 0.182% (inactive).

For `Cc1ccccc1Nc1nc(N)nc(CSc2ccccc2)n1`, the Potency is 1410 nM (active).

For `COc1ccc(NC(=O)c2sc(N)nc2-c2ccccc2)cc1`, the “activation, negative = inhibition” value is -0.349% (inactive).

Regarding `C1=C(CCNc2ncnc3c2cnn3-c2ccccc2)CCCC1`, the Potency was 2820 nM (active).

As to `O=c1[nH]c2cccnc2n(CCNc2ncc(C(F)(F)F)cc2Cl)c1=O`, the “activation, negative = inhibition” value was -2.72% (inactive).

As for `O=C(Nc1ccc(Cl)cn1)c1ccc2c(c1)OCCO2`, the Potency was 562 nM (active).

`CC1(C)O[C@@H]2[C@H](O1)[C@@H](COS(=O)(=O)O)O[C@H]2n1ccc(=O)[nH]c1=O`: the “activation, negative = inhibition” value was 0.343% (inactive).

With `COc1ccccc1-c1nn(Cc2ccccc2)cc1C(=O)N1CCN(c2ncccn2)CC1`, the “activation, negative = inhibition” value was 0.929% (inactive).

Turning to `O=C(CC1SC(N2CCCC2)=NC1=O)Nc1ccc(C(=O)NCCc2ccc(F)cc2)cc1` (stereo not drawn), the “activation, negative = inhibition” value was 0.532% (inactive).

On to `O=C(Nc1nnc(C2CC2)s1)c1ccccn1`, for which the Potency is 447 nM (active).

As to `COc1cccc(C2=CC(=O)C[C@H](c3ccc(F)cc3)C2)c1OC`, the “activation, negative = inhibition” value is -9.93% (inactive).

With `Cc1cc2c(=O)n(C)c(SCC(=O)c3cc4ccccc4o3)nc2s1`, the “activation, negative = inhibition” value is 1.71% (inactive).

As to `CC(C)(Oc1ccc(Cl)cc1)C(=O)OCC(=O)NCCc1ccc(S(N)(=O)=O)cc1`, the “activation, negative = inhibition” value is -3.15% (inactive).

In the case of `Cn1nc(-c2ccccc2)c2cc([N+](=O)[O-])ccc21`, the “activation, negative = inhibition” value is -3.2% (inactive).

For the compound `O=C(/C=C\c1cn(-c2ccccc2)nc1-c1cccs1)N1CCOCC1`, the “activation, negative = inhibition” value was -2.01% (inactive).

In the case of `CSc1nnc2ccc(-c3ccc(C)cc3)nn12`, the “activation, negative = inhibition” value is 11.7% (inactive).

For `CC(=O)c1c(C)[nH]c(C(=O)OCC(=O)Nc2c(C)n(C)n(-c3ccccc3)c2=O)c1C`, the “activation, negative = inhibition” value was -1.35% (inactive).

Consider `O=C(COC(=O)c1cc(S(=O)(=O)N2CCOCC2)ccc1Cl)NCCc1ccccc1`, for which the “activation, negative = inhibition” value was 19.9% (inactive).

As to `COc1ccc(-c2cc(C(=O)N3CCN(c4ccc(F)cc4)CC3)no2)cc1`, the “activation, negative = inhibition” value was -6.51% (inactive).

Regarding `O=C(NNC(=O)c1ccc(-n2cncn2)c([N+](=O)[O-])c1)c1ccccc1`, the “activation, negative = inhibition” value is -1.36% (inactive).

With `Cn1ccc(NC(=O)Nc2ccc(Cl)cc2)n1`, the “activation, negative = inhibition” value is 25.5% (inactive).

With `Cc1ccc(-c2nc3ccccc3[nH]2)cc1N`, the Potency was 1410 nM (active).

Regarding `O=C(Nc1ccc(NC(=O)c2cccs2)cc1)c1ccc2ccccc2c1`, the “activation, negative = inhibition” value was 11.8% (inactive).

In the case of `O=c1c2ccccc2nc2n1C(CSc1ccc(Cl)cc1)CN2` (stereo not drawn), the “activation, negative = inhibition” value was -4.15% (inactive).

Turning to `COc1ccc(CN2CCN(C(=O)c3cc(C4CC4)nn3-c3ccccc3)CC2)cc1F`, the “activation, negative = inhibition” value was 15.7% (inactive).

Regarding `COC(=O)Cc1ccc(OC(=O)C2CCN(S(=O)(=O)c3ccc(OC)c(OC)c3)CC2)cc1`, the “activation, negative = inhibition” value was -2.26% (inactive).

With `O=C(NNC(=O)c1cccc(S(=O)(=O)Nc2ccc(Cl)cc2)c1)c1ccc(=O)[nH]c1`, the “activation, negative = inhibition” value is -0.571% (inactive).

For `Cc1ccc2sc(NNC(=O)c3ccc4c(c3)OCCO4)nc2c1C`, the “activation, negative = inhibition” value is -6.32% (inactive).

Take `O=c1cc(CCl)nc2scc(-c3ccccc3)n12`: the “activation, negative = inhibition” value was -4.65% (inactive).

Turning to `O=C(CN1C(=O)c2ccccc2S1(=O)=O)NC1CCCCC1`, the “activation, negative = inhibition” value was 15% (inactive).

With `COc1cccc(NC(=O)CSc2nnc(-c3cccnc3)o2)c1`, the “activation, negative = inhibition” value is -3.19% (inactive).

In the case of `Cn1c(CC(=O)NNC(=O)c2ccccc2F)nc2ccccc21`, the “activation, negative = inhibition” value was -10.1% (inactive).

On to `O=C(CN1CCCCC1)Nc1ccccc1C(=O)NC1CC1`, for which the “activation, negative = inhibition” value is -5.28% (inactive).

On to `N/C(=N\OC(=O)N1c2ccccc2Sc2ccccc21)c1ccc(Br)cc1`, for which the “activation, negative = inhibition” value is -1.25% (inactive).

Turning to `CN(C)/C=C/C(=O)c1ccccc1F`, the “activation, negative = inhibition” value was 7.12% (inactive).

As for `N#Cc1ccccc1NC(=O)c1cccc(COc2ccc(Cl)cc2Cl)c1`, the Potency was 447 nM (active).

As to `O=c1oc(-c2ccco2)nc2sc3c(c12)CCCCC3`, the Potency is 3550 nM (active).

In the case of `Cc1ccc(-c2nnc(-n3nnc4ccccc43)c3ccccc23)cc1`, the “activation, negative = inhibition” value was 0.115% (inactive).

For `CCOC(=O)c1c(C)[nH]c(C(=O)OCC(=O)N2CCCC2=O)c1C`, the “activation, negative = inhibition” value is 5.19% (inactive).

As to `CCCCSc1nc2ccccc2[nH]1`, the Potency was 2000 nM (active).

In the case of `Cc1ccc(-n2c(SCC(=O)N3CCC(C(=O)O)CC3)nc3ccccc3c2=O)cc1C`, the Potency was 2820 nM (active).

Turning to `O=C(Nc1ccon1)c1nc[nH]c1C(=O)NCc1ccccc1`, the “activation, negative = inhibition” value is 1.3% (inactive).

Consider `CC(=O)Nc1ccc(NC(=O)CCN2C(=O)C3CC=CCC3C2=O)cc1` (stereo not drawn), for which the “activation, negative = inhibition” value was -1.96% (inactive).

Take `COc1ccc(NC(=O)C2COc3ccccc3O2)cc1` (stereo not drawn): the Potency was 3160 nM (active).

`CC(C)(CNC(=O)Cc1ccc(Cl)cc1Cl)N1CCOCC1`: the “activation, negative = inhibition” value is -1.21% (inactive).

As for `O=C(CSc1nnc2ccccn12)c1ccccc1`, the Potency was 2510 nM (active).

`CCCn1c(CCNc2nc(-c3ccc(OC)cc3)cs2)nc2ccccc21`: the “activation, negative = inhibition” value is 4.91% (inactive).

Regarding `COc1ccc(-c2c(-c3cc(OC)cc(OC)c3)n(C)c3ccc(-c4ccn[nH]4)cc23)cc1`, the “activation, negative = inhibition” value is -4.63% (inactive).
